Measurements published in PubChem BioAssay (NCI).
Compounds without any hit were thinned out: in the full panel of roughly 79,000, 15% have a hit. Rule as the data show it: active = growth inhibition above about 70%; inactive = the rest.

Tests used:
[1] = NCI Yeast Anticancer Drug Screen. Data for the rad50 strain (AID 155);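 also: 0% = growth of vehicle-only cultures of the same strain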; settings: S. cerevisiae rad50 strain growth inhibition; at 50.0 µM; active compounds read high
Procedure, shortened: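 Compounds were tested on a yeast strain with an engineered DNA damage repair alteration; the reported value is growth inhibition normalised to vehicle treatment.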

[2] = NCI Yeast Anticancer Drug Screen. Data for the mec2-1 strain (AID 157); settings: S. cerevisiae mec2-1 strain, at 50.0 µM, active compounds read high
Procedure, shortened: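 Readout is yeast growth inhibition, normalised to vehicle-treated controls, in the mec2-1 strain exposed to compound.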

[3] = NCI Yeast Anticancer Drug Screen. Data for the sgs1 mgt1 strain (AID 161);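 also: 0% = growth of cultures given vehicle only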; settings: S. cerevisiae sgs1 mgt1 strain, at 50.0 µM, active compounds read high
Procedure, shortened: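 Growth of a repair-deficient yeast mutant was monitored after compound treatment and expressed as inhibition relative to vehicle-treated cultures.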

[4] = NCI Yeast Anticancer Drug Screen. Data for the cln2 rad14 strain (AID 165);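 also: 0% = growth equal to vehicle treated cultures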; settings: S. cerevisiae cln2 rad14 strain, at 50.0 µM, active compounds read high
Procedure, shortened: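 Relative to vehicle controls, growth inhibition of compound-treated cln2 rad14 yeast was recorded.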

[5] = NCI Yeast Anticancer Drug Screen. Data for the bub3 strain (AID 167); settings: S. cerevisiae bub3 mutant strain, at 50.0 µM, active compounds read high
Procedure, shortened: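 Growth of a checkpoint-deficient yeast mutant is measured after compound exposure. Values represent inhibition relative to vehicle.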

[6] = NCI Yeast Anticancer Drug Screen. Data for the mlh1 rad18 strain (AID 175); settings: S. cerevisiae mlh1 rad18 strain growth inhibition; at 50.0 µM; active compounds read high
Procedure, shortened: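 Test agents were incubated with a yeast strain of defined genotype (DNA damage repair defect). Inhibition of growth was derived by comparison with vehicle-exposed cultures.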

Measured: growth inhibition

CC1(C)CCCC/C1=N\NC(N)=O
inactive: [1] -12.6% | [2] -20.4% | [3] -8% | [4] -6.15% | [5] -9.6% | [6] -14.8%

O=C(O)c1c(Br)c(Br)c(Br)c(Br)c1C(=O)Nc1ccc(Cl)cc1C(F)(F)F
inactive: [1] 1.35% | [2] 10.1% | [3] 11.1% | [4] -6.55% | [5] 0.3% | [6] 13.3%

CCN(CC)CCN1C(=O)c2cccc3cc(N)cc(c23)C1=O
inactive: [1] -1.9% | [2] -27.3% | [3] -7.4% | [4] -3.75% | [5] -9.6% | [6] 2.2%

COP(=O)(OC)C(Cc1cn(C(C)=O)c2ccccc12)C(=O)O (stereo unspecified)
inactive: [1] -53.3% | [2] -69.5% | [3] -56.8% | [4] -25.1% | [5] -27.4% | [6] -37.5%

Cc1cc(C)nc(Nc2nc3ccc([N+](=O)[O-])cc3[nH]2)n1
inactive: [1] 0.5% | [2] -5.3% | [3] 5.5% | [4] -7.4% | [5] -5.05% | [6] -4.85%

O=S1(=O)OCCOS(=O)(=O)C1(F)Br
inactive: [1] -38.4% | [2] -4.7% | [3] -19.6% | [4] -8% | [5] -20.6% | [6] -29.8%

COC(=O)C(CSSCC(C(=O)NC(Cc1ccccc1)C(=O)NCC(=O)OC(C)(C)C)N1C(=O)CCC1=O)NC(=O)OCc1ccccc1 (stereo unspecified)
inactive: [1] -29.2% | [2] 11.4% | [3] -5.45% | [4] -45.4% | [5] -51.4% | [6] 18.9%

C=CCNC(=O)C[n+]1cccc(C(=O)Nc2ccccc2)c1
inactive: [1] 1.65% | [2] -18.2% | [3] 5.4% | [4] 23.2% | [5] 5.95% | [6] -0.95%

CCCCCCCCCCCCCCCCCC(CCCCCCCC)CCCCCCCC
inactive: [1] -5.15% | [2] 0.65% | [3] -30.8% | [4] 3.3% | [5] 0.25% | [6] 23.6%

C/C=C/C(=O)N(CC)c1ccccc1
inactive: [1] 37.2% | [2] -2.25% | [3] 10.8% | [4] -8.35% | [5] 2.9% | [6] 33.8%

CC(=O)NNc1nc(C)c(C(=O)/C=C/c2ccc(Cl)cc2)s1
inactive: [1] 44.2% | [2] 12.7% | [3] 21.7% | [4] 27.4% | [5] 19% | [6] 30.2%

Nc1c(OS(=O)(=O)c2ccccc2)cccc1OS(=O)(=O)c1ccccc1
inactive: [1] 20.8% | [2] -2.45% | [3] 18.8% | [4] 20.7% | [5] 39.7% | [6] 37.1%

COc1ccc(NC(=O)CC#N)cc1
inactive: [1] 7.9% | [2] 1.6% | [3] 15.8% | [4] 6.1% | [5] -3.25% | [6] 3.75%

CC=NC(C)(C)C
inactive: [1] -7.25% | [2] -9.15% | [3] -12.3% | [4] -11.8% | [5] 3.3% | [6] -18.9%

Cc1c([N+](=O)[O-])cc(C(C)(C)C)c(OC(=S)N(C)C)c1[N+](=O)[O-]
inactive: [1] 26.9% | [2] 23.4% | [3] -1.75% | [4] 18% | [5] 14.7% | [6] 0.7%

O=C1NC(=O)C(CN2C(=O)/C(=C/c3cccc(O)c3)SC2=S)C(=O)N1
inactive: [1] -55.2% | [2] -20.8% | [3] -29.7% | [4] -20.6% | [5] -20.4% | [6] -71.8%

C/C(=C\c1ccccc1)c1ccccc1
inactive: [1] -47.8% | [2] 1.9% | [3] -3.75% | [4] -30.4% | [5] 2.1% | [6] 8.45%

Cc1ccc(S(=O)(=O)N/N=C2/C(=O)N(c3ccc(Cl)cc3C)C(=O)C(=O)C2c2nc3ccccc3s2)cc1 (stereo unspecified)
inactive: [1] 0.85% | [2] 20.7% | [3] 1.85% | [4] 7.5% | [5] -2.1% | [6] 11.2%

CCCCn1cnc2c(SCCNC(=O)N(C)N=O)ncnc21
inactive: [1] 6.3% | [2] -8.25% | [3] 10.3% | [4] -45.3% | [5] 3.5% | [6] -2.05%

c1ccc(-c2nc3ccccc3o2)cc1
inactive: [1] 31.3% | [2] 21.4% | [3] 26.9% | [4] 4.25% | [5] 27.4% | [6] 37.4%

NC(=O)c1csc(CCCCCCc2nc(C(N)=O)cs2)n1
inactive: [1] -13.8% | [2] -15.5% | [3] -5% | [4] 8.75% | [5] -21.2% | [6] -21.1%
